Experimental data taken from PubChem BioAssay (NCI).
This is part of a sample that, as a whole, favours compounds with a hit. Of some 83,000 tested, about 20% had one in any assay.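 Negative percent growth values reflect cell death: -40 means 40% of the cells present at the start died, and -100 means all died.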 Calls of active or inactive are those of the source. How the source made its calls: active means growth percent below 10; inactive means the rest.

How the values were obtained:
Experiment in all cases: NCI-60 one-dose screen, 48 h (100 = growth as untreated, 0 = no growth, -100 = all killed)
Conditions in all cases: 10 µM unless noted
SR leukemia = tested on: SR leukemia
RPMI-8226 leukemia = tested on: RPMI-8226 leukemia
OVCAR-8 ovarian = tested on: OVCAR-8 ovarian
OVCAR-5 ovarian = tested on: OVCAR-5 ovarian
OVCAR-4 ovarian = tested on: OVCAR-4 ovarian
SK-OV-3 ovarian = tested on: SK-OV-3 ovarian
IGROV1 ovarian = tested on: IGROV1 ovarian
OVCAR-3 ovarian = tested on: OVCAR-3 ovarian
HS 578T breast = tested on: HS 578T breast
NCI/ADR-RES ovarian = tested on: NCI/ADR-RES ovarian
T-47D breast = tested on: T-47D breast
BT-549 breast = tested on: BT-549 breast
MDA-MB-435 melanoma = tested on: MDA-MB-435 melanoma
SW-620 colon = tested on: SW-620 colon
MCF7 breast = tested on: MCF7 breast
HCT-116 colon = tested on: HCT-116 colon
KM12 colon = tested on: KM12 colon
HCC-2998 colon = tested on: HCC-2998 colon

Measured: growth

O=C1Nc2ccccc2/C1=C/c1ccc(CO)n1-c1ccc(Cl)cc1
active: MDA-MB-435 melanoma -25.5%
inactive: SR leukemia 35.5% | RPMI-8226 leukemia 53.2% | OVCAR-8 ovarian 85.9% | OVCAR-5 ovarian 89.8% | OVCAR-4 ovarian 89.9% | SK-OV-3 ovarian 80% | IGROV1 ovarian 48.1% | OVCAR-3 ovarian 31.7% | HS 578T breast 59% | NCI/ADR-RES ovarian 33.9% | T-47D breast 62.9% | BT-549 breast 55.3% | SW-620 colon 32.4% | MCF7 breast 24.1% | HCT-116 colon 23.8% | KM12 colon 13.4%

CNC(=O)c1c(NC(=O)c2ccccc2C(F)(F)F)sc2c1CCC(=O)C2
inactive: SR leukemia 29% | OVCAR-8 ovarian 24.6% | OVCAR-5 ovarian 23.2% | OVCAR-4 ovarian 16.2% | SK-OV-3 ovarian 95.7% | IGROV1 ovarian 36.6% | OVCAR-3 ovarian 11.2% | HS 578T breast 40% | NCI/ADR-RES ovarian 28.1% | BT-549 breast 27.2% | MDA-MB-435 melanoma 37.5% | SW-620 colon 21% | MCF7 breast 13.9% | HCC-2998 colon 62% | KM12 colon 18.5%
active: RPMI-8226 leukemia -0.77% | T-47D breast 9.8% | HCT-116 colon 8.16%

CS(=O)(=O)c1ncc(-c2ccccc2)cn1
inactive: SR leukemia 70.9% | RPMI-8226 leukemia 108% | OVCAR-8 ovarian 99.3% | OVCAR-5 ovarian 103% | OVCAR-4 ovarian 98.6% | SK-OV-3 ovarian 108% | IGROV1 ovarian 99.5% | OVCAR-3 ovarian 90.7% | HS 578T breast 111% | NCI/ADR-RES ovarian 103% | T-47D breast 94.4% | BT-549 breast 93.4% | MDA-MB-435 melanoma 95.2% | SW-620 colon 113% | MCF7 breast 91.9% | HCT-116 colon 96.9% | HCC-2998 colon 104% | KM12 colon 100%

O=C1[C@H]2Cc3c([nH]c4ccccc34)[C@@H](c3ccc(Br)cc3)N2C(=O)CN1C1CCN(CC2CCCCC2)CC1
inactive: SK-OV-3 ovarian 64.7% | T-47D breast 44.7%
active: SR leukemia -67.6% | RPMI-8226 leukemia -35% | OVCAR-8 ovarian -48.5% | OVCAR-5 ovarian -84.6% | OVCAR-4 ovarian -64% | IGROV1 ovarian -82.2% | OVCAR-3 ovarian -90% | HS 578T breast -56.4% | NCI/ADR-RES ovarian -83.8% | BT-549 breast -3.47% | MDA-MB-435 melanoma -88% | SW-620 colon -83.4% | MCF7 breast -99.1% | HCT-116 colon -93.2% | HCC-2998 colon -98.8% | KM12 colon -90.1%

Cn1ccnc1C(=O)/C=C/c1ccc(CNC(=O)c2c(F)c(F)c(F)c(F)c2F)cc1
inactive: SR leukemia 12.8% | OVCAR-8 ovarian 90.1% | OVCAR-5 ovarian 94.9% | OVCAR-4 ovarian 95.4% | SK-OV-3 ovarian 105% | IGROV1 ovarian 31.7% | OVCAR-3 ovarian 14.8% | HS 578T breast 86.9% | NCI/ADR-RES ovarian 49.1% | T-47D breast 41.4% | BT-549 breast 74.1% | MDA-MB-435 melanoma 64.7% | SW-620 colon 38.2% | MCF7 breast 19.4% | HCC-2998 colon 90.7% | KM12 colon 23.2%
active: RPMI-8226 leukemia 9.9% | HCT-116 colon 4.78%

O=C(O)c1ccc(-n2cc(CNc3cc(F)c(F)c(F)c3)c(-c3cccc(F)c3)n2)cc1
inactive: SR leukemia 80.4% | RPMI-8226 leukemia 86.7% | OVCAR-8 ovarian 82.8% | OVCAR-5 ovarian 107% | OVCAR-4 ovarian 95.5% | SK-OV-3 ovarian 113% | IGROV1 ovarian 98.8% | OVCAR-3 ovarian 96.1% | HS 578T breast 102% | NCI/ADR-RES ovarian 90.8% | T-47D breast 81.6% | BT-549 breast 107% | MDA-MB-435 melanoma 99.8% | SW-620 colon 105% | MCF7 breast 41% | HCT-116 colon 86.2% | KM12 colon 96.8%

NC(N)=Nc1ccc(Oc2ccc(Nc3ccc(Cl)c(C(F)(F)F)c3)cc2)cc1
inactive: RPMI-8226 leukemia 41.9% | OVCAR-8 ovarian 55.1% | OVCAR-5 ovarian 66.2% | OVCAR-4 ovarian 52.3% | SK-OV-3 ovarian 89.4% | HS 578T breast 56.1% | NCI/ADR-RES ovarian 91.9% | T-47D breast 41.1% | BT-549 breast 86.1% | MDA-MB-435 melanoma 40.3% | SW-620 colon 25.6% | HCT-116 colon 11.3%
active: SR leukemia -4.22% | IGROV1 ovarian -7.75% | OVCAR-3 ovarian -21.8% | MCF7 breast 2.64% | HCC-2998 colon 1.24% | KM12 colon 5.94%

COc1cc(-c2nn(C(C)(C)C)cc2-c2ccnc(NCCCNS(=O)(=O)c3ccccc3)n2)ccc1Cl
inactive: SR leukemia 56% | RPMI-8226 leukemia 56.3% | OVCAR-8 ovarian 84.9% | OVCAR-5 ovarian 84.3% | OVCAR-4 ovarian 57.6% | SK-OV-3 ovarian 103% | IGROV1 ovarian 55.2% | OVCAR-3 ovarian 93.1% | HS 578T breast 68.3% | NCI/ADR-RES ovarian 71% | T-47D breast 82.3% | BT-549 breast 81.1% | MDA-MB-435 melanoma 84% | SW-620 colon 90.3% | MCF7 breast 70.1% | HCT-116 colon 59.9% | HCC-2998 colon 95.6% | KM12 colon 86.5%

CN1CCN(c2ccc(/C=N/Nc3nc4ccccc4c(=O)n3-c3ccccc3)cc2)CC1
inactive: SR leukemia 93.4% | RPMI-8226 leukemia 101% | OVCAR-8 ovarian 102% | OVCAR-5 ovarian 107% | OVCAR-4 ovarian 97.2% | SK-OV-3 ovarian 109% | IGROV1 ovarian 104% | OVCAR-3 ovarian 104% | HS 578T breast 92.5% | NCI/ADR-RES ovarian 101% | T-47D breast 92.6% | BT-549 breast 108% | MDA-MB-435 melanoma 104% | SW-620 colon 99.6% | MCF7 breast 93.3% | HCT-116 colon 99% | HCC-2998 colon 103% | KM12 colon 99.8%

COc1cc(C2N=C(NNc3ccccc3)NC(C)=C2C(C)=O)ccc1O (centres undefined)
inactive: SR leukemia 57.7% | RPMI-8226 leukemia 110% | OVCAR-8 ovarian 94.2% | OVCAR-5 ovarian 92.7% | OVCAR-4 ovarian 93% | SK-OV-3 ovarian 90.1% | IGROV1 ovarian 69.9% | OVCAR-3 ovarian 122% | HS 578T breast 108% | NCI/ADR-RES ovarian 87.8% | T-47D breast 83.9% | BT-549 breast 123% | SW-620 colon 82.1% | MCF7 breast 88.7% | HCT-116 colon 95.1% | HCC-2998 colon 98.9% | KM12 colon 95.6%

CCCn1cnc2c(c1=N)C(c1ccc(OC)cc1)c1sc3c(C)cccc3c1O2 (centres undefined)
active: RPMI-8226 leukemia -3.63% | OVCAR-3 ovarian 7.94% | NCI/ADR-RES ovarian 7.35% | MDA-MB-435 melanoma -33.4% | HCT-116 colon 6.27%
inactive: SR leukemia 27% | OVCAR-8 ovarian 23.9% | OVCAR-5 ovarian 32.4% | OVCAR-4 ovarian 75.3% | SK-OV-3 ovarian 49% | IGROV1 ovarian 18.4% | HS 578T breast 10.5% | T-47D breast 40.6% | BT-549 breast 12.2% | SW-620 colon 25.7% | MCF7 breast 20.4% | HCC-2998 colon 15% | KM12 colon 11.7%

COc1cc(OC)c(/C=C/S(=O)(=O)Cc2ccc(OC)c(NC(=O)CCC(=O)NO)c2)c(OC)c1
inactive: SR leukemia 14.2% | RPMI-8226 leukemia 16.9% | OVCAR-8 ovarian 17.2% | OVCAR-5 ovarian 33.9% | OVCAR-4 ovarian 45.3% | SK-OV-3 ovarian 32.6% | IGROV1 ovarian 13.4% | HS 578T breast 16.2% | NCI/ADR-RES ovarian 10.2% | T-47D breast 86.4% | BT-549 breast 14.5% | SW-620 colon 21.7% | MCF7 breast 11.9% | HCC-2998 colon 10.3%
active: OVCAR-3 ovarian 6.69% | HCT-116 colon 3.5% | KM12 colon 7.24%

NS(=O)(=O)c1ccc(Nc2nc(Nc3ccccc3)nc3nnc(SCC(=O)NC4CCCCC4)n23)cc1
inactive: SR leukemia 97.7% | RPMI-8226 leukemia 105% | OVCAR-8 ovarian 99.8% | OVCAR-5 ovarian 105% | OVCAR-4 ovarian 108% | SK-OV-3 ovarian 105% | IGROV1 ovarian 95.5% | OVCAR-3 ovarian 119% | HS 578T breast 102% | NCI/ADR-RES ovarian 112% | T-47D breast 104% | BT-549 breast 104% | MDA-MB-435 melanoma 110% | SW-620 colon 106% | MCF7 breast 100% | HCT-116 colon 99.8% | KM12 colon 102%

O=S(=O)(NCCCNc1nccc(-c2[nH]c(-c3ccccc3)nc2-c2ccc(Cl)c(O)c2)n1)c1cccc2ccccc12
inactive: SR leukemia 17.8% | OVCAR-8 ovarian 27.1% | OVCAR-5 ovarian 67.1% | OVCAR-4 ovarian 56.9% | SK-OV-3 ovarian 68.5% | IGROV1 ovarian 28.7% | OVCAR-3 ovarian 18.7% | HS 578T breast 44% | NCI/ADR-RES ovarian 34.6% | T-47D breast 21.9% | BT-549 breast 46% | SW-620 colon 34.1% | MCF7 breast 16.4% | HCT-116 colon 16.3% | HCC-2998 colon 70% | KM12 colon 21.5%
active: RPMI-8226 leukemia 9.64%

N#Cc1c(NC(=O)c2cccc(C(F)(F)F)c2F)sc2c1CCC(=O)C2
inactive: OVCAR-8 ovarian 11.7%
active: SR leukemia 0.648% | RPMI-8226 leukemia -24.6% | OVCAR-5 ovarian -6.14% | OVCAR-4 ovarian -36.3% | SK-OV-3 ovarian 5.3% | IGROV1 ovarian -0.691% | OVCAR-3 ovarian -40.5% | HS 578T breast -17% | NCI/ADR-RES ovarian -3.6% | T-47D breast -3.25% | BT-549 breast -22.7% | SW-620 colon 0.65% | MCF7 breast 2.17% | HCT-116 colon -50.9% | HCC-2998 colon -29.6% | KM12 colon -42.7%

CC(C)(C)c1ccc(C(=O)Nc2sc3c(c2C(N)=O)CCC(O)C3)cc1 (centres undefined)
inactive: SR leukemia 25.8% | RPMI-8226 leukemia 16.3% | OVCAR-8 ovarian 43.4% | OVCAR-5 ovarian 66.5% | OVCAR-4 ovarian 68.5% | SK-OV-3 ovarian 70.1% | IGROV1 ovarian 44.9% | OVCAR-3 ovarian 55.3% | HS 578T breast 82.9% | NCI/ADR-RES ovarian 49.9% | T-47D breast 28.8% | BT-549 breast 58.5% | MDA-MB-435 melanoma 32.2% | HCT-116 colon 26.3% | HCC-2998 colon 37.4% | KM12 colon 11.7%
active: SW-620 colon 7.55% | MCF7 breast 5.17%

O=C(O)c1ccc(-n2cc(CNc3cc(F)c(F)c(F)c3)c(-c3ccc(F)cc3)n2)cc1
inactive: SR leukemia 78.1% | RPMI-8226 leukemia 76.3% | OVCAR-8 ovarian 83.9% | OVCAR-5 ovarian 108% | OVCAR-4 ovarian 95.5% | SK-OV-3 ovarian 116% | IGROV1 ovarian 91.9% | OVCAR-3 ovarian 96.3% | HS 578T breast 97.5% | NCI/ADR-RES ovarian 97.8% | T-47D breast 85.5% | BT-549 breast 107% | MDA-MB-435 melanoma 96.1% | SW-620 colon 103% | MCF7 breast 58.3% | HCT-116 colon 88.5% | HCC-2998 colon 102% | KM12 colon 92.9%
